Hit rate of the full screen: of about 68,000 compounds, about 2,700 (4%) showed an effect of 50% or more. Only a selection was taken, and strong results are over-represented in it overall.

This note sets out measurements from ChEMBL document CHEMBL4513216, “Probing the Open Global Health Chemical Diversity Library for Multistage-Active Starting Points for Next-Generation Antimalarials” (ACS Infect Dis, 2020).

The test has as its system Plasmodium berghei. As to the kind of experiment: Screen against P. berghei liver stage (PbLuc), transformed with Luciferase, at 2uM. Format: functional, HepG2. Particulars: tested at 2 uM.
`CCc1ccc(C2NCCc3cc4c(cc32)OCCO4)cc1` (configuration not stated): the INHIBITION was -5.98%.
Take `CC(C)N(CCO)C(=O)C1CCC(=O)N(CCc2ccc(Cl)cc2)C1` (configuration not stated): the INHIBITION was 17.2%.
Turning to `CC(CNC(=O)NCc1ccsc1)CC1(C)OCCO1` (configuration not stated), the INHIBITION came out at -35.5%.
Under `CCOc1cccc2c1OCC(=O)N(c1ccc3c(c1)OCCO3)C2` stands 67.29%; under `COc1ccc(OC)c(CN2CCC(c3cc(O)nc(C)n3)C2)c1` (configuration not stated), -111.32%; under `CC(=O)NCC1CCC2(CCN(c3ncc(C)cn3)CC2)O1` (configuration not stated), 58.03%.
For the molecule `O=C(O)c1ccccc1C1CCN(C2CCN(c3ccccc3)CC2)C1` (configuration not stated), the INHIBITION amounted to 38.67%.
Turning to `CSCCCn1ccnc1-c1cccc(C#N)c1`, the INHIBITION was 55.93%.
Under `CCc1nc2n(n1)CC(Nc1ccnc(-c3ccccc3)n1)CC2` (configuration not stated) stands -1.33%; under `Cc1csc(CNC(=O)NC(C)c2ccc3c(c2)OCCO3)n1` (configuration not stated), 39.83%.
Under `CCc1nnc2n1CCN(CC(=O)Nc1cc(C(C)(C)C)nn1C)C2` stands 54.85%; under `CCc1nc(C2CCCN2C(=O)CCCn2cncn2)no1` (configuration not stated), 37.31%.
Regarding `O=C(c1nc(COc2ccc3c(c2)OCO3)no1)N1CCCC1`, the INHIBITION turned out to be 2.41%.
Turning to `CCc1cccc(OC2CN(C(=O)[C@@H](N)[C@@H](C)O)C2)c1`, the INHIBITION was determined as 18.28%.
Take `Cc1cc(C(=O)N2CCc3ncnc(N4CCSCC4)c3CC2)[nH]n1`: the INHIBITION stood at 64.2%.
Under `CCN(CC)Cc1cc(C(=O)N2CCCC(O)(CO)C2)c(C)o1` (configuration not stated) stands 35.42%; under `O=C(Cc1c[nH]c2ccccc12)N1CCC(Nc2ccccc2)CC1`, -0.6%.
Under `Cc1cc(C)c(N(CC(O)CNCc2ccccc2)S(C)(=O)=O)c(C)c1` (configuration not stated) stands 25.73%.
Under `CN(CCc1ccccc1)Cc1cc(C(=O)N2CCN(C)C(=O)C2)no1` stands -64.43%; under `CN(Cc1ccc2c(c1)OCO2)C(=O)C1CC(c2cccc(F)c2)=NO1` (configuration not stated), 53.68%.
With `Cc1ccc(C(=O)N(Cc2ccc(F)cc2F)C2CC2)c(=O)[nH]1`, the INHIBITION is listed as 20.76%.
Under `CCC[C@H]1CN(C(=O)Cn2ccccc2=O)C[C@@H]1NS(C)(=O)=O` stands 5.21%.
Under `O=C(NCCCOCC1CC1)Nc1cccnc1N1CCOCC1` stands 61.57%; under `COc1ccc([C@@H]2CN(Cc3ccncc3)C[C@H]2c2cc[nH]n2)cc1`, -128.75%.
Take `CCc1nc(C2CCCN2C(=O)CCc2nc(C(C)(C)C)no2)no1` (configuration not stated): the INHIBITION is reported as 44.43%.
As to `Cc1ccc(C(=O)N(Cc2cccc(F)c2)C2CC2)c(=O)[nH]1`, the INHIBITION is listed as 63.46%.
Under `CCc1nc(C2CCCN2CCCS(N)(=O)=O)no1` (configuration not stated) stands 22.29%; under `COc1cc(NC(=O)c2ccc(C)cc2C)c(C(=O)N(C)C)cc1OC`, 26.48%.
With `CC1(C(=O)NCc2ccsc2)CCOCC1`, the INHIBITION is listed as 5.75%.
Under `Cn1cc(CN2CCCC(CCc3ccccc3C(F)(F)F)C2)cn1` (configuration not stated) stands 24.55%; under `CCN(CC)CCNC(=O)C(C)OCC(F)(F)F` (configuration not stated), -55.73%; under `O=C(c1ccoc1)N1CC[C@H]2OCC[C@@]2(COc2ncccc2F)C1`, 30.79%.
On to `CCn1cc(C(=O)N(C)Cc2c(F)cccc2Cl)cn1`, for which the INHIBITION worked out at 53.13%.
Consider `CCc1nc(-c2ccc(NC(=O)N3CCC4(CC3)OCCO4)cc2)no1`, for which the INHIBITION is on record as -16.82%.
For the molecule `CCN(CCS(=O)(=O)CC)CC1CCCO1` (configuration not stated), the INHIBITION was found to be 1.03%.
Regarding `CCOc1cc(C)ccc1NC(=O)N(C)Cc1cnn(C)c1`, the INHIBITION came out at 17.39%.
Under `COc1ccccc1CN(Cc1cccnc1)Cc1nccs1` stands 32.97%; under `O=C1COC2(COCCN(c3cnccn3)C2)CN1c1cccc(F)c1` (configuration not stated), 50.81%; under `COC(=O)c1ccc(Cl)c(NS(=O)(=O)c2cnn(C)c2)c1`, 50.48%.
Under `Cc1ccccc1-c1cc(NC(=O)NC2CCC(O)CC2)n(CCO)n1` (configuration not stated) stands 14.82%.
For the molecule `Cc1nn(C)c(Cl)c1C(=O)NCC1(C(N)=O)CCOCC1`, the INHIBITION is given as 32.02%.
With `CC(C)c1ncncc1C(=O)N1CCN(Cc2cscn2)CC1`, the INHIBITION worked out at -43.47%.
On to `Cc1nc(CNCc2ccc(OC34CCCN(CC3)C4)cc2)n[nH]1` (configuration not stated), for which the INHIBITION came out at -2.62%.
Take `c1cnc(NCc2cncc3c2CCN(CC2CC2)C3)nc1`: the INHIBITION stood at 30.99%.
Under `COCCOCC(=O)Nc1ccc(F)cc1C` stands 52.74%; under `CCc1ccc(OCCn2cccn2)cc1`, -3.72%.
Under `Cn1nc(C(C)(C)C)cc1NC(=O)Cn1ccnc1` stands -24.02%; under `COCC(=O)N1CCn2c(COc3cccnc3)cnc2C1C` (configuration not stated), -28.81%.
As for `CN(Cc1ccccc1O)C(=O)NC1CCCN(c2ncccn2)C1` (configuration not stated), the INHIBITION is on record as -12.48%.
In the case of `CCc1ncncc1C(=O)N1CCCN(Cc2ccc(C#N)cc2)CC1`, the INHIBITION was found to be 68.24%.
`CC(C)COCCCNC(=O)c1cccnc1N1CCOCC1`: the INHIBITION is on record as -32.12%.
Under `CCc1nc(C2CCCN2Cc2nc3ccccc3o2)no1` (configuration not stated) stands -32.11%; under `c1ccc([C@@H]2CN(Cc3cccnc3)C[C@H]2c2cc[nH]n2)cc1`, 50.94%.
Under `CCN1CCCC(c2c(-c3ccccc3)ncn2Cc2cccnc2)C1` (configuration not stated) stands -17.04%.
Under `COCC(Nc1ncnc2sc(C(=O)O)c(C)c12)c1ccnn1C` (configuration not stated) stands -1.87%; under `Cc1c(Cl)cccc1N1CC(c2nnc(N)s2)CC1=O` (configuration not stated), 8.41%.
As to `CCN(C(=O)CN1CCC(c2n[nH]c(C3CC3)n2)CC1)C1CC1`, the INHIBITION was found to be 38.67%.
Regarding `CC(C)c1ncncc1C(=O)N1CCN(Cc2cccnc2)CC1`, the INHIBITION was 33.61%.
Take `Cc1cc(C(=O)NC2(c3ccc(Br)cc3)CC2)n(C)n1`: the INHIBITION was determined as -25.71%.
Under `CNc1ccc(Cl)cc1C(=O)N1CCC(Cn2cc(CN)nn2)CC1` stands 3.72%; under `CCc1nc(C2CCCN(C(=O)c3ccc(OC(C)C)nc3)C2)no1` (configuration not stated), 54.92%; under `CC(C)Cn1cncc1Cn1cccc(C(F)(F)F)c1=O`, 1.22%.
With `NC1CCc2nc(-c3cccnc3)nc(Nc3ccc(F)cc3)c2C1` (configuration not stated), the INHIBITION is -13.75%.
For the molecule `CCCC(=O)N1CCC2(CC1)OCCO2`, the INHIBITION was 38.51%.
Under `CCc1ncncc1C(=O)N1CCN(Cc2ccsc2)CC1` stands -45.83%; under `Cc1ncc(CNCC2CCC(C(N)=O)CC2)n1-c1ccccc1` (configuration not stated), 72.05%.
Under `CC(NC(=O)N1CCC2(C1)OCCO2)c1cccc(Cl)c1` (configuration not stated) stands 22.12%; under `CC(C)NC(=O)C1CN(C(=O)N2CCCC2)CC12CCOCC2` (configuration not stated), 17.51%; under `CC(C)NC(=O)N1CCCC(c2nnc(CN3CCOCC3)n2C)C1` (configuration not stated), 10.02%.
On to `COCCOCC(=O)Nc1cc(C)ccc1F`, for which the INHIBITION amounted to 12.56%.
Under `CCOCc1cnc2n1CCN(C(=O)C1=CCCC1)C2C` (configuration not stated) stands 21.92%; under `Cc1cccc(CN2CCC(C3Nc4ccccc4S(=O)(=O)N3)CC2)n1` (configuration not stated), 7.38%.
Under `CN(C)c1nccc(C2CN(c3cnccn3)CCO2)n1` (configuration not stated) stands 57.47%.
Under `CNS(=O)(=O)CCCn1nnc(-c2ccc(F)c(C)c2)n1` stands 31.66%; under `Cc1nnc(CN2C[C@H](NC(=O)C3CCOCC3)[C@@H](C(C)C)C2)s1`, -29.43%; under `Cc1csc(N2CCN(C(=O)CCc3nccs3)CC2)n1`, -18.67%.
With `CC1CCN(c2ccc(=O)n(CC(=O)N(C)Cc3ccccc3)n2)CC1`, the INHIBITION was found to be -7.56%.
`CC(C)CNc1cc(-c2c[nH]nc2C2CCN(C(=O)C3CC3)C2)ccn1` (configuration not stated): the INHIBITION was 13.98%.
Under `O=C(Nc1cccc(C2SCCS2)c1)C1CCCN1c1nccs1` (configuration not stated) stands -7.88%.
Consider `CC(C)(C)N1CCN(C(=O)Nc2cc(C(F)(F)F)c[nH]c2=O)CC1`, for which the INHIBITION was -32.3%.
Under `CCc1ccc2c(C3CN(S(C)(=O)=O)C3)ncn2c1` stands 28.81%; under `CC(=O)N1CCN(C(=O)Cc2cnc(-c3c(Cl)cccc3Cl)s2)CC1`, 25.61%; under `Cc1ncc(CNC(=O)CCc2cccc(F)c2)c(C2CCCN2C)n1` (configuration not stated), 7.21%.
For the molecule `Nc1ncc(C(=O)N2CCCC(N)CC2)c(-c2ccccc2)n1` (configuration not stated), the INHIBITION is on record as 50.91%.
For the molecule `COCC(=O)N1CCn2c(CN3CCN(C)CC3)cnc2C1`, the INHIBITION was -11.88%.
Under `Cc1cccc(N2CC(c3nnc(N)s3)CC2=O)c1` (configuration not stated) stands 52.23%.
Under `N#CCc1cccc(C(=O)N2CCN(CC(O)c3ccccc3)CC2)c1` (configuration not stated) stands 29.42%.
With `CC(=O)N(Cc1noc(C)n1)C1CCN(Cc2ccncc2Cl)C1` (configuration not stated), the INHIBITION was found to be 53.72%.
In the case of `Fc1cnc(N2CCn3c(CN4CCCC4)nnc3C2)nc1`, the INHIBITION came out at -55.08%.
Under `Cn1ccc(CN2CCC(CC(=O)N3CCCC3)CC2)cc1=O` stands 14.5%; under `COC(=O)c1ccc(CNC(=O)Nc2ccc(=O)n(C)c2)cc1`, -18.09%; under `CN(C)CCN1CC(C(=O)N2CCC(c3cc(=O)[nH]cn3)CC2)CC1=O` (configuration not stated), 47.64%.
Under `COC(=O)C(NC(=O)Nc1ccc(C(C)=O)cc1)C(C)C` (configuration not stated) stands -7.05%.
For `Cc1ccc(NC(=O)N(C)C)c(C(=O)OCC(=O)NC(C)C(C)C)c1` (configuration not stated), the INHIBITION is listed as 20.34%.
Under `CN(C)C(C(=O)NCC1(C)COC1)c1cccc(F)c1` (configuration not stated) stands -15.77%; under `Cc1ccc(OC2(C(=O)NC(C)Cc3ccsc3)CCNCC2)cc1` (configuration not stated), 26.35%; under `Cc1nn(C)cc1C1=NS(=O)(=O)N(C)C(C(=O)Nc2ccc(Br)cc2)=C1`, 22.84%.
Under `Cc1ccc(C(=O)N2CCCCC2c2[nH]ncc2S(C)(=O)=O)cn1` (configuration not stated) stands 19.75%; under `CCc1nc(C2CCCN2CCn2cncn2)no1` (configuration not stated), 58.49%.
Turning to `NCC1CCN(C2CCN(c3ccc(-c4ccco4)cc3)CC2)C1` (configuration not stated), the INHIBITION is given as 74.44%.
For `CC(C)CN1CCC2(CCN(Cc3ccoc3)CC2)C1=O`, the INHIBITION worked out at 44.43%.
With `CCCSc1ccccc1NC(=O)N1CCC(N2CCSCC2)CC1`, the INHIBITION is on record as 27.05%.
Under `OCC1(O)CCN(c2ccnc3c(C(F)(F)F)cccc23)CC1` stands -100.41%; under `CNC(=O)[C@@H]1C[C@@H](n2cc(-c3ccc(CN4CC=CC4)cc3)nn2)CN1`, -21.75%.
Under `CC1CN(C(=O)Nc2cc(C(F)(F)F)c[nH]c2=O)CCO1` (configuration not stated) stands 28.39%; under `O=C([C@H]1C[C@H]2OCC[C@H]2N(CC2CCOCC2)C1)N1CCCC1`, 58.93%; under `O=C([C@H]1C[C@@H]2[C@@H](C1)OCCN2CC1CC1)N1CCCC1`, -1.29%.
